Many of the other results were omitted from the sample, so hits are more common in it than they were.
IMPase Li inh: qHTS Assay for Identifying the Cell-Membrane Permeable IMPase Inhibitors: Potentiation with Lithium. CHO-M1 cells, IP1 TR-FRET (IP-One), carbachol + lithium. Potency, µM (highest dose often 59.4 µM), usual class: inhibitors. actives 0.35% (n = 210,000). AID 1457, 2008;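 further: IP1 builds up when IMPase is blocked and the TR-FRET signal falls; nearly all actives have a fitted effect of over 50% in size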
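Lithium-sensitised IP1 accumulation assay; M1-expressing CHO cells treated 30 min at 37C with compound. Competitive antibody detection by time-resolved FRET followed a 10 min room-temperature lysis step.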
ERK EGF block: qHTS Assay for Inhibitors of the ERK Signaling Pathway using a Homogeneous Screening Assay; Stimulation with EGF | HEK293-V1b, EGF-stimulated phospho-ERK AlphaScreen | Potency, µM (doses to about 11.5 µM), most hits filed as inhibitors | actives 0.41% (n = 130,000) | AID 1454, 2008; further: nearly all actives have a fitted effect of over 55% in size
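Readout: AlphaScreen signal for phosphorylated ERK in lysed HEK293 cells stably expressing V1b. Stimulus 25 nM EGF, 5 min, following 30 min compound exposure. Data scaled to DMSO basal and full EGF activation.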
NPSR antag: qHTS Assay for Antagonists of the Neuropeptide S Receptor: cAMP Signal Transduction | Q6W5P4 | CHO-NPSR cells, cAMP TR-FRET, antagonist mode | Potency, µM (series often up to 38.3 µM), usual class: inhibitors | actives 1% (n = 220,000) | AID 1461, 2008; further: nearly all actives have a fitted effect of over 50% in size
Target sequence (Q6W5P4 whole entry, looked up): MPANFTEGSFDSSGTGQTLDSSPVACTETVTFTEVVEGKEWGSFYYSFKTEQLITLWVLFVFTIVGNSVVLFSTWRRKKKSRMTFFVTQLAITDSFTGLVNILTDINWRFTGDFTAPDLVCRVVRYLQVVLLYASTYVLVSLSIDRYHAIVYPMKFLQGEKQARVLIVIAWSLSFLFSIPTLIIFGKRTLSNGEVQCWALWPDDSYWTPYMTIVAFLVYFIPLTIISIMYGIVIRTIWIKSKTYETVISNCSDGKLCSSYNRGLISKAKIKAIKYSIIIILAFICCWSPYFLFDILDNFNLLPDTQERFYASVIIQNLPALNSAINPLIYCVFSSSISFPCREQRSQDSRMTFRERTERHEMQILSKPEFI
A number is an active result; 0 = inactive; ? = inconclusive; - = no result shown; ! = a repeat was not active. The call rests on the fitted dose curve; in most records, active means well fitted curve in the direction sought with a large enough effect; inconclusive means small, poorly fitted or top-dose-only effect, or another doubt; inactive means no such curve, though single readings can be large; an effect the other way counts as inactive or inconclusive.

SMILES | IMPase Li inh | ERK EGF block | NPSR antag
FC(F)(F)c1nc2cc3nc4ccccc4[nH]c3cc2n1 | - | 0 | 12.6µM
Nc1ccccc1SCc1ccccc1 | 0 | 0 | 0
COc1ccc(CN(C(=O)CSc2nnc(-c3ccccc3C)o2)c2ccc(F)cc2)cc1 | 0 | 0 | 0
Cc1cccc2cc(C#N)c(N3CCN(C)CC3)nc12 | - | - | 0
O=S(=O)(c1ccccc1)N1N=C(c2cccs2)CC1c1ccc(F)cc1 (stereo not drawn) | 0 | - | 0
COC(=O)[C@@]1(Cc2ccc(OC)cc2)[C@H]2c3cc(C(=O)N4CCCC4)n(CCN4CNCC4=O)c3C[C@H]2CN1C(=O)c1ccccc1 | 0 | 0 | -
COc1cc(/C=C2/C(=O)NN(c3cccc(C)c3)C2=O)cc([N+](=O)[O-])c1O | 0 | 0 | 0
COc1cccc(/C=N/Nc2ncnc3scc(-c4ccccc4)c23)c1O | 0 | 0 | 0
CC1OC(OC2C(OC3C(O[C@H]4CC[C@]5(C)C6C=C[C@]78OC[C@@]9(CC[C@@H](C)[C@H](C)C97)[C@H](O)C[C@@]8(C)[C@]6(C)CC[C@H]5C4(C)C)OC(C)C(O)C3O)OC(CO)C(O)C2O)C(O)C(O)C1O (stereo partly drawn) | - | 11µM | ?
CN(C)CCCN1C(=O)C(O)=C(C(=O)c2cc3ccccc3o2)C1c1ccccc1 (stereo not drawn) | 10µM | - | ?
COc1ccc(-c2nc(NC(=O)c3ccc(OCC(=O)N4CCOCC4)c(OC)c3)sc2C)cc1 | 0 | ? | 0
CC(C)c1ccc(/C=C2\C=C(c3ccc4ccccc4c3)OC2=O)cc1 | 0 | - | -
O=C(CCl)N(c1ccc(Cl)cc1)c1c[nH]c2ccccc12 | 0 | - | 7.9µM
Cc1nc2ccc([N+](=O)[O-])cc2nc1C | 0 | 0 | 0
c1nc(N2CCN(Cc3ccc4c(c3)OCO4)CC2)c2[nH]cnc2n1 | 0 | 0 | 0
CC1=NN(C(=O)c2ccc(Cn3cc([N+](=O)[O-])cn3)cc2)C(O)(C(F)(F)F)C1 (stereo not drawn) | 0 | 0 | 0
C/C(=N/n1cnnc1)c1cccnc1 | 0 | - | 0
Cc1ccccc1-c1cc(Nc2ccc(F)cc2)ncn1 | 0 | 0 | -
Cc1ccc(-c2csc(NC(=O)c3cc([N+](=O)[O-])ccc3N3CCOCC3)n2)cc1 | 0 | 0 | 0
COc1ccc2c(c1)[nH]c1c(N3CCSCC3)ncnc12 | - | 28µM | ?
OCc1cc2c(cn1)[nH]c1ccccc12 | 0 | - | -
CCOC(=O)C1=C(SCC)c2cc3c(n2C1=O)CCCC3 | 0 | 25.1µM | 12.6µM
CCCCc1nc2c(c3c1C[C@H](C)OC3)CN(C(=O)COC)CC2 | 0 | - | -
CCCc1cc(=O)oc2c(CN3CCN(C)CC3)c(O)c(Cl)cc12 | - | - | 0
O=C1C(C=Nc2ccccc2O)=C(O)c2ccccc21 | 0 | - | 0
SMILES | IMPase Li inh | ERK EGF block | NPSR antag
Cc1nc2cnc(N(C)C)nc2n(C)c1=O | 0 | 0 | -
C[C@@H](CNC(N)=O)NC(N)=O | 0 | - | -
N#Cc1cccc(NC(=O)CSc2nnc(-c3n[nH]c4ccccc34)o2)c1 | 0 | 32µM | 0
CCOC(=O)c1cnc(-n2nc(C)cc2C)nc1NC1CCCC1 | - | ? | 1.26µM
CN(C1=C(N2CCCCC2)C(=O)c2ccccc2C1=O)c1ccccc1 | 0 | - | 12.6µM
CC(=O)N1CCC2(CCCN(c3ccccn3)C2)CC1 | 0 | 0 | -
Cc1ccc2nc3cc([N+](=O)[O-])cc([N+](=O)[O-])c3cc2c1 | 0 | 0 | 7.94µM
CCOC(=O)c1cnc(-n2nc(C)cc2C)nc1Nc1ccc(OC)cc1 | 0 | - | ?
COc1cc2c(cc1O)CCC1C2CC[C@]2(C)[C@@H](O)CC[C@@H]12 (stereo partly drawn) | 0 | 0 | 0
Cc1cc(=O)oc2c(CN3CCN(C)CC3)c(O)c(Cl)cc12 | 12.6µM | - | 0
Cn1ncc([N+](=O)[O-])c1C(=O)Nc1nc2ccccc2n1CCN1CCCCC1 | 7.94µM | - | 0
Cc1ccc(S(=O)(=O)N[C@@H](Cc2ccccc2)C(=O)CCl)cc1 | 0 | 0 | 20µM
OC(c1cc(-c2ccc(Cl)cc2)nc2ccccc12)C1CCCCN1 (stereo not drawn) | - | 31.6µM | ?
CCOC(=O)c1sc2nc3c(SCCC(=O)O)cc(C(=O)c4cc(OC)ccc4O)cn3c(=O)c2c1C | 0 | ? | 10µM
CC1=C/C(=N\NC(=S)Nc2cccnc2)CC(C)(C)C1 | 0 | 0 | 1.3µM
O=c1nc2ccccc2c2n1CC(CN1CCN(c3ccccc3)CC1)N2 (stereo not drawn) | 0 | - | -
Cc1ccc2ncccc2c1 | 0 | - | -
CCOC(=O)CSc1nnc(-c2ccccc2NC(=O)c2ccccc2)o1 | 11µM | - | 0
Cc1cccc(NC(=O)CSc2nnc(-c3n[nH]c4ccccc34)o2)c1 | 0 | 0 | 0
Cc1nc2cnc(N(C)C)nc2n(C2CC2)c1=O | 0 | - | -
COC(=O)[C@@H](O)CC[C@@H](C)Cc1c(OC)c(OC)c(C)c(OC)c1OC | 0 | 0 | -
CCc1ccc(-c2nc(NC(=O)c3ccc(OCC(=O)Nc4ccc(F)cc4)c(OC)c3)sc2C)cc1 | 7.94µM | 0 | 6.31µM
CCCOc1ccc(/C=N/NC(=S)Nc2ccccc2[N+](=O)[O-])c(O)c1 | 0 | 0 | 0
Fc1ccc(N2N=C(c3cccs3)CC2c2ccccc2)cc1 (stereo not drawn) | 10µM | ? | 0
O=C(Nc1ccccn1)C(=O)Nc1ccccn1 | - | 0 | 0
SMILES | IMPase Li inh | ERK EGF block | NPSR antag
CC(C)c1ccc(-c2nc(N3CCCCC3)[nH]c(=O)c2C#N)cc1 | 0 | 0 | 0
CCCOc1ccc(/C(O)=C2\C(=O)C(=O)N(CCCOC)C23C(=O)N(C)c2ccccc23)cc1 (stereo not drawn) | 10µM | - | ?
COc1ccc(C(=O)n2nc(-c3ccccc3)nc2SC)cc1 | 0 | - | 0
Cc1cc(C)c2nc(N3CCN(C)CC3)c(C#N)cc2c1 | 28.2µM | - | 0
CCCCc1nc2c(c3c1C[C@H](C)OC3)CN(S(=O)(=O)c1c(C)noc1C)CC2 | 0 | - | -
Cc1ccc2oc3c(c(=O)c2c1)C(c1cccc(O)c1)N(c1ccccn1)C3=O (stereo not drawn) | 0 | - | 10µM
C=CCOC(=O)N[C@@H](Cc1ccccc1)/C(C(=O)OC)=C(\C)NCc1ccccc1 | 0 | 0 | -
CCn1cc(C(=O)NCc2cccc(F)c2)c(=O)c2cc(F)c(N3CCN(C(=O)c4ccco4)CC3)cc21 | 0 | - | 10µM
COc1ccc(C2C(C(=O)c3ccco3)=C(O)C(=O)N2Cc2cccnc2)cc1OC (stereo not drawn) | 0 | - | 0
O=S(=O)(c1ccc(S(=O)(=O)N2CCCC2)cc1)N1CCCCCC1 | 0 | - | 0
Cc1cccc(CNc2ccnc(-c3ccc(C(=O)N(C)C)cc3)n2)c1 | 0 | 0 | -
CCCCC1=CC2=C(c3ccco3)C(=O)C(C)(OC(=O)c3ccc(OC)cc3)C(=O)C2=CN1Cc1ccc(OC)cc1 (stereo not drawn) | 0 | 0 | 0
Oc1ccc(CN2CCCCC2)c2cccnc12 | 0 | 0 | 0
CSc1nc(N)c2ncn([C@@H]3O[C@H](COP(=O)(O)OP(=O)(O)O)[C@H](O)[C@H]3O)c2n1 | 0 | 0 | ?
